Laboratory results from paper PMC7862700, “An all-to-all approach to the identification of sequence-specific readers for epigenetic DNA modifications on cytosine”.

Assays:
Assay in all cases: DAPPL (digital affinity profiling via proximity ligation, sequencing); 10 mM Tris-HCl pH 7.5, 50 mM NaCl, 1 mM DTT, 4% glycerol, room temperature, 30 min; GST-TFs on glutathione beads, 16-mer random dsDNA library, 0.1% formaldehyde crosslink after washing; high values mean tight binding
ETV5 = ETV5 (Homo sapiens, UniProt P41161 1-510); conditions: protein: recombinant; tags: N-terminal GST; dsDNA, one strand shown
Chain of ETV5 (P41161 whole entry, the tested form may be a part): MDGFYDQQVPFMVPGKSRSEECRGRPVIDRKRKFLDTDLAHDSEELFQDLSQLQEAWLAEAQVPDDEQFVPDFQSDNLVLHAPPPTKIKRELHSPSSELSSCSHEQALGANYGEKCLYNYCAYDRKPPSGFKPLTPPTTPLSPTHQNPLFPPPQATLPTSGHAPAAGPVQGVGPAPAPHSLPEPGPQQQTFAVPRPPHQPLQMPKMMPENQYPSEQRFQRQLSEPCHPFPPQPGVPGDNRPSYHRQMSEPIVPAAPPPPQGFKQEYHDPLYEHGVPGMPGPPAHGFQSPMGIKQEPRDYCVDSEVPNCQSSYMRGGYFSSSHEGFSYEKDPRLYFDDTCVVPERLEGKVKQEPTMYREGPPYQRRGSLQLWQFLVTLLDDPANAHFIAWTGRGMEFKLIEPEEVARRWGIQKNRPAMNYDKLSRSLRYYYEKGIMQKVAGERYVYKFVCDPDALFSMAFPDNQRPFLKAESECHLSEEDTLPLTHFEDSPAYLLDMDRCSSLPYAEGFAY
Method in brief: (§1)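 Binding signal is each hexamer's read frequency for a factor divided by its frequency in the tag-only sample. The factors were GST-fused human transcription factors from yeast, captured on glutathione beads, DNA-barcoded and pooled with that sample. Pools were incubated with 200 nmole of a random double-stranded 16-mer DNA library in Tris/NaCl/DTT/glycerol buffer at room temperature for 30 min, then washed, crosslinked with 0.1% formaldehyde, proximity-ligated with BsaI/T4 ligase (1 h, 37 °C), PCR-amplified and sequenced on an Illumina NextSeq500.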

HSF1 = HSF1 (Homo sapiens, UniProt Q00613 1-529); conditions: protein: recombinant; tags: N-terminal GST; chain copies: 3; dsDNA, one strand shown
Chain of HSF1 (Q00613 whole entry): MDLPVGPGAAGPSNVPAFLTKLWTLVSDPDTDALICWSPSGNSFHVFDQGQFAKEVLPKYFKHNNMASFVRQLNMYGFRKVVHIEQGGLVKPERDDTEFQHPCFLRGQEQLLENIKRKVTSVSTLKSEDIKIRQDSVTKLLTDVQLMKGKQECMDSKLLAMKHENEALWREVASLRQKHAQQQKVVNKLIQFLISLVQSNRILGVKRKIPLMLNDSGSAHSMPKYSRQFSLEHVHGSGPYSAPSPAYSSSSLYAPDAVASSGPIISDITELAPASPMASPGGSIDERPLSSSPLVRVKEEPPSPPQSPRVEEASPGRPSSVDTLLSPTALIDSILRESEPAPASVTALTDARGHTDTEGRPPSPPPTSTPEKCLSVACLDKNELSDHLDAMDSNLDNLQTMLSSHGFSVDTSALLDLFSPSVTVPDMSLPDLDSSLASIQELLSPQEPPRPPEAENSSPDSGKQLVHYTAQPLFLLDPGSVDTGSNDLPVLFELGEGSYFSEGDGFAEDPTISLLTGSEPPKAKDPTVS
Method in brief: as §1

ELF4 = ELF4 (Homo sapiens, UniProt Q99607 1-663); conditions: protein: recombinant; tags: N-terminal GST; dsDNA, one strand shown
Chain of ELF4 (Q99607 whole entry): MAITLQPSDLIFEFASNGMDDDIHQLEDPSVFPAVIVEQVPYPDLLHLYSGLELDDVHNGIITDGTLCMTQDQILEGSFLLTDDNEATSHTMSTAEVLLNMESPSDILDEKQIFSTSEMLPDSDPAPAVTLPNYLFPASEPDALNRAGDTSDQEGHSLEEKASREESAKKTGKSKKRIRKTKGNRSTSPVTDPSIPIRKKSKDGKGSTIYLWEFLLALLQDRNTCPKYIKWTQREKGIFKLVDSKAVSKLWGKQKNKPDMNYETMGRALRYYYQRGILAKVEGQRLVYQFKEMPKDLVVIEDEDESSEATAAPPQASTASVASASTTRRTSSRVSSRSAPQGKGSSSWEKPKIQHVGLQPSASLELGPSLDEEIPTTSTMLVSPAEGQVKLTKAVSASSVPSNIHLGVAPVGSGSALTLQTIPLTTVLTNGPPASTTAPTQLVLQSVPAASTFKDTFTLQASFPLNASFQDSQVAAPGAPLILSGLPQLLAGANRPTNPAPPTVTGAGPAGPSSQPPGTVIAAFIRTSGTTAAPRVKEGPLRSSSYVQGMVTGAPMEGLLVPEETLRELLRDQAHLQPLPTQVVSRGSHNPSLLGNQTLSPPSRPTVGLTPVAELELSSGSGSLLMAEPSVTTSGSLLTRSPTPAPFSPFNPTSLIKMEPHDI
Method in brief: as §1

ELK4 = biological target: T1, ELK4 (Homo sapiens, UniProt P28324-2 1-405); conditions: protein: recombinant; tags: N-terminal GST; dsDNA, one strand shown
T1 sequence: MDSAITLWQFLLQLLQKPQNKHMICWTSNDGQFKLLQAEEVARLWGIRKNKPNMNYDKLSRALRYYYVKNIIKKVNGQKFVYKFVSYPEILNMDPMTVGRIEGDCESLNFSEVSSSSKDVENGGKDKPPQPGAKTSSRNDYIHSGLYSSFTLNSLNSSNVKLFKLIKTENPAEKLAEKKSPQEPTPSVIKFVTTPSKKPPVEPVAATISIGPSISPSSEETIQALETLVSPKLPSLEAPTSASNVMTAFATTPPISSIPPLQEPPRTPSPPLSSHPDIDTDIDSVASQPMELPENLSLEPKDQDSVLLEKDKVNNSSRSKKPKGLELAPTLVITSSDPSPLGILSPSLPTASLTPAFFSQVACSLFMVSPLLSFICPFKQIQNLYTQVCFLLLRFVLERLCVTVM
Method in brief: as §1

ETV2 = biological target: T2, ETV2 (Homo sapiens, UniProt O00321 1-342); conditions: protein: recombinant; tags: N-terminal GST; dsDNA, one strand shown
T2 sequence: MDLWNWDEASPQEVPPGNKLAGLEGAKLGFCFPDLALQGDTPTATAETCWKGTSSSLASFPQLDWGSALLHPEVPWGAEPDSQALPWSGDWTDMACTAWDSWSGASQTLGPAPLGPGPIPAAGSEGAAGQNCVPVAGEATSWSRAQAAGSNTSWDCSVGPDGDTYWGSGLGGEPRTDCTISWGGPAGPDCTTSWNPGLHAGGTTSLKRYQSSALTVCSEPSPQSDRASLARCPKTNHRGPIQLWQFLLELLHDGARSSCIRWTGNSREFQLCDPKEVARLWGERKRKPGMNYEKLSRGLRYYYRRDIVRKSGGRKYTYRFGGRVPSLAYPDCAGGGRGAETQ
Method in brief: as §1

ELF3 = biological target: T3, ELF3 (Homo sapiens, UniProt P78545 1-371); conditions: protein: recombinant; tags: N-terminal GST; dsDNA, one strand shown
T3 sequence: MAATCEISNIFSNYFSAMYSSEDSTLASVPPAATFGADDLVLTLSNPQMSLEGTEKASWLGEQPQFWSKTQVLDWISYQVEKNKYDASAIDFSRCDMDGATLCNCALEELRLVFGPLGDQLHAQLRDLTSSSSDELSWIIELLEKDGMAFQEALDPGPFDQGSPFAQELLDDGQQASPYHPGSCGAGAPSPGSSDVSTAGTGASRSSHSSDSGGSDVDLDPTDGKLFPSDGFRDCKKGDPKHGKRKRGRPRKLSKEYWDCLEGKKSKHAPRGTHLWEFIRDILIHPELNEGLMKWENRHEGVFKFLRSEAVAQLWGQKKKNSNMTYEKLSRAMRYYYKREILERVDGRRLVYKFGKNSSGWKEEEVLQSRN
Method in brief: as §1

CRX = CRX (Homo sapiens, UniProt O43186 1-299); conditions: protein: recombinant; tags: N-terminal GST; dsDNA, one strand shown
Chain of CRX (O43186 whole entry): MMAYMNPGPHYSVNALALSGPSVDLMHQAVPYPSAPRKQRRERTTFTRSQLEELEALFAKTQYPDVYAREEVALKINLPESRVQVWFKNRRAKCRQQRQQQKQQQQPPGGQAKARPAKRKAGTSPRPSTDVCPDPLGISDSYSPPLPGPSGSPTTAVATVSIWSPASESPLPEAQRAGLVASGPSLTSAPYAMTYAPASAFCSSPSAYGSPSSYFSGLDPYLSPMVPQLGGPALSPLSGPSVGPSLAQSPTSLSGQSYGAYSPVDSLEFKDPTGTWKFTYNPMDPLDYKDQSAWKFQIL
Method in brief: as §1

ETV1 = ETV1 (Homo sapiens, UniProt P50549 1-477); conditions: protein: recombinant; tags: N-terminal GST; dsDNA, one strand shown
Chain of ETV1 (P50549 whole entry): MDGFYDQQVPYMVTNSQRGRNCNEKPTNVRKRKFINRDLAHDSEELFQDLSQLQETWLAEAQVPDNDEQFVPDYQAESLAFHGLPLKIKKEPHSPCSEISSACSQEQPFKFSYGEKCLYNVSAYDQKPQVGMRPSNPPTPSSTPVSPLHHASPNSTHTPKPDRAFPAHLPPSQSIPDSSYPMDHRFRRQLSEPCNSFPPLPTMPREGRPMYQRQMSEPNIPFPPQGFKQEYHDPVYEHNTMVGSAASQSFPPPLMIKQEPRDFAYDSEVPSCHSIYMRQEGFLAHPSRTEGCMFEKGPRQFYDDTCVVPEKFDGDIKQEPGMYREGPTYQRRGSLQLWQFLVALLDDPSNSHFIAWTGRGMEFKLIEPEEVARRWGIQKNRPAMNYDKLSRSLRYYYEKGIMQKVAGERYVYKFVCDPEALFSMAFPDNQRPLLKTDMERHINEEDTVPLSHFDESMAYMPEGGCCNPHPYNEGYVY
Method in brief: as §1

ERF = biological target: T4, ERF (Homo sapiens, UniProt P50548 1-548); conditions: protein: recombinant; tags: N-terminal GST; dsDNA, one strand shown
T4 sequence: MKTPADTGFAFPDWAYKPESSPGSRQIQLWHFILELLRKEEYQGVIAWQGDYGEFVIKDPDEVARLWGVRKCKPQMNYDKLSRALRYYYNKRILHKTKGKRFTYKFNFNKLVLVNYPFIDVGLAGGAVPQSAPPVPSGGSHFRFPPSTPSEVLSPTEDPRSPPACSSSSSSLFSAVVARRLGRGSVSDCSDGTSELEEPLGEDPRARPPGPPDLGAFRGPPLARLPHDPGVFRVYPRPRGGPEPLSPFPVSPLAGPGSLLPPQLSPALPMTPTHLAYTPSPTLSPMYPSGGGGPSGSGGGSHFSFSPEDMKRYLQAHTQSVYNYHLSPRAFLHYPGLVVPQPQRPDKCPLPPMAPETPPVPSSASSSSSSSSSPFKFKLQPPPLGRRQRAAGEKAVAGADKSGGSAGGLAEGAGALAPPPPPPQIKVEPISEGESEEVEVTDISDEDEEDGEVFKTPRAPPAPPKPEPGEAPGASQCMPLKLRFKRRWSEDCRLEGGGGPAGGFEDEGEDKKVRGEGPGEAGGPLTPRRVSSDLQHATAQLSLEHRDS
Method in brief: as §1

ETV3L = biological target: T5, ETV3L (Homo sapiens, UniProt Q6ZN32 1-361); conditions: protein: recombinant; tags: N-terminal GST; dsDNA, one strand shown
T5 sequence: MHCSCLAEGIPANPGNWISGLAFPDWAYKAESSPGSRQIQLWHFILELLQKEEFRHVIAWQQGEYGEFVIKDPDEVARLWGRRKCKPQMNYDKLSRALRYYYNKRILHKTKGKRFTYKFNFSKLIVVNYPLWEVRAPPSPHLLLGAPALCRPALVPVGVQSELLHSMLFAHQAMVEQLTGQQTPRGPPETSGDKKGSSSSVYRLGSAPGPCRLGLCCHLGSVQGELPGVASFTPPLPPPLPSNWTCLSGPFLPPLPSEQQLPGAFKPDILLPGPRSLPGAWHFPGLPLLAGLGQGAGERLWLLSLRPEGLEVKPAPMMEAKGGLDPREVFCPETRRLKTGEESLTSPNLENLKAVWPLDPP
Method in brief: as §1

ETS2 = biological target: T6, ETS2 (Homo sapiens, UniProt P15036 1-469); conditions: protein: recombinant; tags: N-terminal GST; dsDNA, one strand shown
T6 sequence: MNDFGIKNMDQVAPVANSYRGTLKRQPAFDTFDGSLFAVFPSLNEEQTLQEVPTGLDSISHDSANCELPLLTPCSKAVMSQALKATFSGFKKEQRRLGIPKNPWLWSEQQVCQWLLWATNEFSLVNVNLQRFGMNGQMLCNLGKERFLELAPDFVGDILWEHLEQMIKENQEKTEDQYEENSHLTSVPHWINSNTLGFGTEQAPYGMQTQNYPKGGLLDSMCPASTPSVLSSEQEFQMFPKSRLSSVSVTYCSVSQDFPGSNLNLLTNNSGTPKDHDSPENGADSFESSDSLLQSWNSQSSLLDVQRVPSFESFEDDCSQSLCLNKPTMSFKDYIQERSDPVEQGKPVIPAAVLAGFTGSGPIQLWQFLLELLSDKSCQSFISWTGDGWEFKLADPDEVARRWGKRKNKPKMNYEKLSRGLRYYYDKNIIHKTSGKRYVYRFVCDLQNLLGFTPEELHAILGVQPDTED
Method in brief: as §1

SPDEF = biological target: T7, SPDEF (Homo sapiens, UniProt O95238 1-335); conditions: protein: recombinant; tags: N-terminal GST; dsDNA, one strand shown
T7 sequence: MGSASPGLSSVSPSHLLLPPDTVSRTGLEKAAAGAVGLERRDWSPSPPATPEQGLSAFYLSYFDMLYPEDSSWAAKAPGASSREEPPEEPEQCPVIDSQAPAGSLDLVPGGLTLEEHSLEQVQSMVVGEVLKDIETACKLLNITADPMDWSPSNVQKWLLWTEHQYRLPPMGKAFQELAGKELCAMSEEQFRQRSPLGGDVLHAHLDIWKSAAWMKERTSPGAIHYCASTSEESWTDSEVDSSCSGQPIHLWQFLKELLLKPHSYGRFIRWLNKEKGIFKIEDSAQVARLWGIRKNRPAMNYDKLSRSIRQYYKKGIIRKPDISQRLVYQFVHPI
Method in brief: as §1

ETV7 = biological target: T8, ETV7 (Homo sapiens, UniProt Q9Y603 1-341); conditions: protein: recombinant; tags: N-terminal GST; dsDNA, one strand shown
T8 sequence: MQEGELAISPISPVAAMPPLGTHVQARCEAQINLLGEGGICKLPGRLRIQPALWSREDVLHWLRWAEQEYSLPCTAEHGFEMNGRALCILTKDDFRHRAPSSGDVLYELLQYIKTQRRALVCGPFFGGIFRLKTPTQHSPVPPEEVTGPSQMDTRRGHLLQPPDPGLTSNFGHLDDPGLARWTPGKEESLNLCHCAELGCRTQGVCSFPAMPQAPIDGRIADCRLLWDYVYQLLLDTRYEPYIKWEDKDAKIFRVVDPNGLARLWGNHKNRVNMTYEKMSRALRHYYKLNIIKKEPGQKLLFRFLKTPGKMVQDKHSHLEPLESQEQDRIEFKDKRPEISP
Method in brief: as §1

ETV3 = biological target: T9, ETV3 (Homo sapiens, UniProt P41162-2 1-143); conditions: protein: recombinant; tags: N-terminal GST; dsDNA, one strand shown
T9 sequence: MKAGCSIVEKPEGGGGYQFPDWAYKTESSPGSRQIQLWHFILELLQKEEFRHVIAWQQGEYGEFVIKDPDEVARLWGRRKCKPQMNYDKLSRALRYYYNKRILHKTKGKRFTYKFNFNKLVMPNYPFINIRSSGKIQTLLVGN
Method in brief: as §1

ETV6 = ETV6 (Homo sapiens, UniProt P41212 1-452); conditions: protein: recombinant; tags: N-terminal GST; dsDNA, one strand shown
Chain of ETV6 (P41212 whole entry): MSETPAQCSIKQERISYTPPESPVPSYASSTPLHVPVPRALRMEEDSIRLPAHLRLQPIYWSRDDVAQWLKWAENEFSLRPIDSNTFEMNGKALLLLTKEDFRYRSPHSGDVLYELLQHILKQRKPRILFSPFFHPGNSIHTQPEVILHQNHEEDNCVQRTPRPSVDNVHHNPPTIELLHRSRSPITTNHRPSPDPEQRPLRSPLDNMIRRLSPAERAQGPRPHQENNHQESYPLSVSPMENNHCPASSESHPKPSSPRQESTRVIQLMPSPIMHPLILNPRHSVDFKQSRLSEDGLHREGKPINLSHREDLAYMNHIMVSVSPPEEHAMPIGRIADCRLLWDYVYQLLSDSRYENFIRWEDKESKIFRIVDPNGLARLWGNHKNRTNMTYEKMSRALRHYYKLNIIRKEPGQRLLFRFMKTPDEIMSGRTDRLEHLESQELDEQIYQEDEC
Method in brief: as §1

FEV = biological target: T10, FEV (Homo sapiens, UniProt Q99581 1-238); conditions: protein: recombinant; tags: N-terminal GST; dsDNA, one strand shown
T10 sequence: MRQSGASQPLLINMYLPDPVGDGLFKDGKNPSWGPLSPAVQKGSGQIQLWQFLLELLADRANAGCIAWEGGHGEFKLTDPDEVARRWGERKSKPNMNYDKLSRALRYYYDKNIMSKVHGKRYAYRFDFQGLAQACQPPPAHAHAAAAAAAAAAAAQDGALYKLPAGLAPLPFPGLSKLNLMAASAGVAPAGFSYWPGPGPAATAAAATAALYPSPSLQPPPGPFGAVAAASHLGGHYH
Method in brief: as §1

ELF5 = biological target: T11, ELF5 (Homo sapiens, UniProt Q9UKW6-2 1-255); conditions: protein: recombinant; tags: N-terminal GST; dsDNA, one strand shown
T11 sequence: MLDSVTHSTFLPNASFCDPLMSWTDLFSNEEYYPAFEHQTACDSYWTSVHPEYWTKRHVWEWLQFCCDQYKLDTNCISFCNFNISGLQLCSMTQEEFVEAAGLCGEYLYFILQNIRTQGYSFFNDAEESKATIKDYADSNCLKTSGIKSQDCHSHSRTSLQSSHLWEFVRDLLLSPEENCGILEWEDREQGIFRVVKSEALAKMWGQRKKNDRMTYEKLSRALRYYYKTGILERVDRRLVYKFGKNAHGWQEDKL
Method in brief: as §1

AGGTAT
binding signal (ETV5): 1.02 fold enrichment (6-mer frequency, TF over GST control) | binding signal (HSF1): 1.07 fold enrichment (6-mer frequency, TF over GST control) | binding signal (ELF4): 1.02 fold enrichment (6-mer frequency, TF over GST control) | binding signal (ELK4): 1.03 fold enrichment (6-mer frequency, TF over GST control) | binding signal (ETV2): 1.03 fold enrichment (6-mer frequency, TF over GST control) | binding signal (ELF3): 1.12 fold enrichment (6-mer frequency, TF over GST control) | binding signal (CRX): 1.05 fold enrichment (6-mer frequency, TF over GST control) | binding signal (ETV1): 1.02 fold enrichment (6-mer frequency, TF over GST control) | binding signal (ERF): 1.16 fold enrichment (6-mer frequency, TF over GST control) | binding signal (ETV3L): 1.02 fold enrichment (6-mer frequency, TF over GST control) | binding signal (ETS2): 1 fold enrichment (6-mer frequency, TF over GST control) | binding signal (SPDEF): 1.12 fold enrichment (6-mer frequency, TF over GST control) | binding signal (ETV7): 1.12 fold enrichment (6-mer frequency, TF over GST control) | binding signal (ETV3): 1.11 fold enrichment (6-mer frequency, TF over GST control) | binding signal (ETV6): 1.01 fold enrichment (6-mer frequency, TF over GST control)

TAACCA
binding signal (FEV): 1 fold enrichment (6-mer frequency, TF over GST control) | binding signal (ETV5): 1.06 fold enrichment (6-mer frequency, TF over GST control) | binding signal (HSF1): 1.16 fold enrichment (6-mer frequency, TF over GST control) | binding signal (ELF4): 1.16 fold enrichment (6-mer frequency, TF over GST control) | binding signal (ELK4): 1.04 fold enrichment (6-mer frequency, TF over GST control) | binding signal (ETV2): 1.12 fold enrichment (6-mer frequency, TF over GST control) | binding signal (ELF3): 1.1 fold enrichment (6-mer frequency, TF over GST control) | binding signal (CRX): 1.31 fold enrichment (6-mer frequency, TF over GST control) | binding signal (ETV1): 1.02 fold enrichment (6-mer frequency, TF over GST control) | binding signal (ERF): 1.1 fold enrichment (6-mer frequency, TF over GST control) | binding signal (ETV3L): 1.13 fold enrichment (6-mer frequency, TF over GST control) | binding signal (ETS2): 1.12 fold enrichment (6-mer frequency, TF over GST control) | binding signal (SPDEF): 1.05 fold enrichment (6-mer frequency, TF over GST control) | binding signal (ETV7): 1.09 fold enrichment (6-mer frequency, TF over GST control) | binding signal (ELF5): 1.09 fold enrichment (6-mer frequency, TF over GST control) | binding signal (ETV3): 1.13 fold enrichment (6-mer frequency, TF over GST control) | binding signal (ETV6): 1.04 fold enrichment (6-mer frequency, TF over GST control)
